PubChem BioAssay AID1159580 (chemical genetic matrix, 2015)
The whole screen tested about 5,500 compounds, of which about 2,000 (36%) were called active. Not shown: some 18% with an inconclusive outcome. No stated cut-off is given here; in the data, active means normalized growth mostly below about 0.91 (no sharp cut-off); inconclusive means no clear call, values can overlap the other calls; inactive means mostly above about 0.92. The list shows a part of the results.

Assay: chemical genetic growth profiling, strain panel (AID 1159580);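 further: tested at 20 µM; growth read once vehicle control cultures reached saturation at 30 °C; 1 = growth at the plate median or of vehicle wells; lower values mean less growth of the strain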
Settings: growth OD

Measured: normalized growth

COc1c(N2CCNC(C)C2)c(F)cc2c(=O)c(C(=O)O)cn(C3CC3)c12 (configuration not stated)
inactive: S. cerevisiae deletion strains, locus YJR075W, strain HOC1, active compounds read low 0.989 | S. cerevisiae deletion strains, locus YKL009W, strain mrt4, active compounds read low 1.02 | S. cerevisiae deletion strains, locus YKL068W, active compounds read low 0.997 | S. cerevisiae deletion strains, locus YKL085W, strain MDH1 (second series), active compounds read low 0.995 | S. cerevisiae deletion strains, locus YKL085W, strain MDH1, active compounds read low 0.995 | S. cerevisiae deletion strains, locus YKL160W, strain elf1, active compounds read low 0.975 | S. cerevisiae deletion strains, locus YKL190W, strain CNB1, active compounds read low 1.01 | S. cerevisiae deletion strains, locus YKR001C, strain vps1, active compounds read low 0.996 | S. cerevisiae deletion strains, locus YKR026C, strain gcn3, active compounds read low 0.987 | S. cerevisiae deletion strains, locus YKR091W, strain srl3, active compounds read low 0.98 | S. cerevisiae deletion strains, locus YLL001W, strain dnm1, active compounds read low 0.998 | S. cerevisiae deletion strains, locus YLL026W, active compounds read low 0.985 | S. cerevisiae deletion strains, locus YLL041C, strain sdh2, active compounds read low 0.988 | S. cerevisiae deletion strains, locus YLR027C, strain aat2, active compounds read low 0.99 | S. cerevisiae deletion strains, locus YLR039C, strain RIC1, active compounds read low 0.837 | S. cerevisiae deletion strains, locus YLR058C, strain SHM2, active compounds read low 1 | S. cerevisiae deletion strains, locus YLR102C, strain apc9, active compounds read low 0.988 | S. cerevisiae deletion strains, locus YLR113W, strain HOG1, active compounds read low 1.03 | S. cerevisiae deletion strains, locus YLR221C, strain rsa3, active compounds read low 0.975 | S. cerevisiae deletion strains, locus YLR258W, strain gsy2, active compounds read low 0.987 | S. cerevisiae deletion strains, locus YLR262C, strain YPT6 (second series), active compounds read low 0.915 | S. cerevisiae deletion strains, locus YLR262C, strain YPT6, active compounds read low 0.846 | S. cerevisiae deletion strains, locus YLR268W, strain sec22, active compounds read low 0.988 | S. cerevisiae deletion strains, locus YLR330W, strain CHS5, active compounds read low 1.01 | S. cerevisiae deletion strains, locus YLR342W, strain FKS1 (second series), active compounds read low 0.881 | S. cerevisiae deletion strains, locus YLR342W, strain FKS1, active compounds read low 0.972 | S. cerevisiae deletion strains, locus YLR357W, strain rsc2, active compounds read low 0.934 | S. cerevisiae deletion strains, locus YLR370C, strain arc18, active compounds read low 0.978 | S. cerevisiae deletion strains, locus YLR371W, strain rom2, active compounds read low 0.989 | S. cerevisiae deletion strains, locus YLR384C, strain iki3, active compounds read low 0.995 | S. cerevisiae deletion strains, locus YLR418C, strain cdc73, active compounds read low 0.973 | S. cerevisiae deletion strains, locus YML016C, strain PPZ1, active compounds read low 1.01 | S. cerevisiae deletion strains, locus YML120C, strain ndi1, active compounds read low 0.984 | S. cerevisiae deletion strains, locus YML124C, strain tub3, active compounds read low 0.985 | S. cerevisiae deletion strains, locus YMR058W, strain fet3, active compounds read low 0.992 | S. cerevisiae deletion strains, locus YMR078C, strain ctf18, active compounds read low 0.974 | S. cerevisiae deletion strains, locus YMR125W, strain sto1, active compounds read low 0.928 | S. cerevisiae deletion strains, locus YMR129W, active compounds read low 0.974 | S. cerevisiae deletion strains, locus YMR205C, strain PFK2, active compounds read low 0.996 | S. cerevisiae deletion strains, locus YMR223W, strain ubp8, active compounds read low 0.999 | S. cerevisiae deletion strains, locus YMR231W, strain pep5, active compounds read low 0.993 | S. cerevisiae deletion strains, locus YMR263W, strain SAP30, active compounds read low 1.01 | S. cerevisiae deletion strains, locus YMR307W, strain GAS1, active compounds read low 0.845 | S. cerevisiae deletion strains, locus YNL067W, strain RPL9B, active compounds read low 1 | S. cerevisiae deletion strains, locus YNL071W, strain lat1, active compounds read low 0.985 | S. cerevisiae deletion strains, locus YNL128W, strain TEP1, active compounds read low 1.03 | S. cerevisiae deletion strains, locus YNL153C, strain GIM3, active compounds read low 1.01 | S. cerevisiae deletion strains, locus YNL183C, strain NPR1, active compounds read low 0.983 | S. cerevisiae deletion strains, locus YNL209W, strain ssb2, active compounds read low 0.986 | S. cerevisiae deletion strains, locus YNL233W, strain BNI4, active compounds read low 1.01 | S. cerevisiae deletion strains, locus YNL248C, strain rpa49, active compounds read low 0.917 | S. cerevisiae deletion strains, locus YNL271C, strain bni1, active compounds read low 1 | S. cerevisiae deletion strains, locus YNL298W, strain CLA4, active compounds read low 1.02 | S. cerevisiae deletion strains, locus YNL307C, strain MCK1, active compounds read low 1 | S. cerevisiae deletion strains, locus YNL322C, strain KRE1 (second series), active compounds read low 0.967 | S. cerevisiae deletion strains, locus YNL322C, strain KRE1, active compounds read low 1.01 | S. cerevisiae deletion strains, locus YNR049C, strain mso1, active compounds read low 0.963 | S. cerevisiae deletion strains, locus YNR052C, strain pop2, active compounds read low 1 | S. cerevisiae deletion strains, locus YOL006C, strain TOP1, active compounds read low 0.936 | S. cerevisiae deletion strains, locus YOL012C, strain htz1 0.555 | S. cerevisiae deletion strains, locus YOL147C, strain pex11, active compounds read low 1 | S. cerevisiae deletion strains, locus YOR001W, strain rrp6, active compounds read low 0.986 | S. cerevisiae deletion strains, locus YOR061W, strain CKA2, active compounds read low 1.01 | S. cerevisiae deletion strains, locus YOR069W, strain VPS5, active compounds read low 1.01 | S. cerevisiae deletion strains, locus YOR070C, strain gyp1, active compounds read low 0.994 | S. cerevisiae deletion strains, locus YOR080W, strain dia2, active compounds read low 0.97 | S. cerevisiae deletion strains, locus YOR083W, strain WHI5, active compounds read low 1 | S. cerevisiae deletion strains, locus YOR106W, strain vam3, active compounds read low 0.994 | S. cerevisiae deletion strains, locus YOR136W, strain idh2, active compounds read low 1 | S. cerevisiae deletion strains, locus YOR144C, strain elg1, active compounds read low 0.998 | S. cerevisiae deletion strains, locus YOR184W, strain ser1, active compounds read low 0.99 | S. cerevisiae deletion strains, locus YOR231W, strain MKK1, active compounds read low 1.01 | S. cerevisiae deletion strains, locus YOR265W, strain rbl2, active compounds read low 0.984 | S. cerevisiae deletion strains, locus YOR270C, strain vph1, active compounds read low 0.896 | S. cerevisiae deletion strains, locus YOR290C, strain snf2, active compounds read low 0.951 | S. cerevisiae deletion strains, locus YOR316C, strain cot1, active compounds read low 0.995 | S. cerevisiae deletion strains, locus YPL051W, strain arl3, active compounds read low 0.975 | S. cerevisiae deletion strains, locus YPL055C, strain LGE1, active compounds read low 0.992 | S. cerevisiae deletion strains, locus YPL078C, strain atp4, active compounds read low 0.99 | S. cerevisiae deletion strains, locus YPL106C, strain sse1, active compounds read low 0.946 | S. cerevisiae deletion strains, locus YPL240C, strain hsp82, active compounds read low 0.986 | S. cerevisiae deletion strains, locus YPL241C, strain CIN2, active compounds read low 1.01 | S. cerevisiae deletion strains, locus YPL256C, strain CLN2, active compounds read low 0.956 | S. cerevisiae deletion strains, locus YPR119W, strain clb2, active compounds read low 0.997 | S. cerevisiae deletion strains, locus YPR141C, strain kar3, active compounds read low 1 | S. cerevisiae deletion strains, locus YPR163C, strain tif3, active compounds read low 1 | S. cerevisiae deletion strains, locus YPR167C, strain met16, active compounds read low 0.996 | S. cerevisiae deletion strains, strain wtn01, active compounds read low 0.996 | S. cerevisiae strains, strain wild type, active compounds read low 1.01
active: S. cerevisiae deletion strains, locus YLR320W, strain mms22, active compounds read low 0.75 | S. cerevisiae deletion strains, locus YML032C, strain rad52, active compounds read low 0.492 | S. cerevisiae deletion strains, locus YNL250W, strain rad50, active compounds read low 0.868
